{"source": "PubChem BioAssay (Tox21)", "note": "Records with an inconclusive call do not appear. Where a call stands in place of a potency, no number is given. A number with no mark means an inactive call. Active and inactive are the calls of the source. Calls follow the shape of the full dose curve. Potency is read from the fitted curve at half-maximal effect."}
{"target": "Acetylcholinesterase (Homo sapiens) (UniProt P22303)", "sequence (P22303 whole entry, looked up)": "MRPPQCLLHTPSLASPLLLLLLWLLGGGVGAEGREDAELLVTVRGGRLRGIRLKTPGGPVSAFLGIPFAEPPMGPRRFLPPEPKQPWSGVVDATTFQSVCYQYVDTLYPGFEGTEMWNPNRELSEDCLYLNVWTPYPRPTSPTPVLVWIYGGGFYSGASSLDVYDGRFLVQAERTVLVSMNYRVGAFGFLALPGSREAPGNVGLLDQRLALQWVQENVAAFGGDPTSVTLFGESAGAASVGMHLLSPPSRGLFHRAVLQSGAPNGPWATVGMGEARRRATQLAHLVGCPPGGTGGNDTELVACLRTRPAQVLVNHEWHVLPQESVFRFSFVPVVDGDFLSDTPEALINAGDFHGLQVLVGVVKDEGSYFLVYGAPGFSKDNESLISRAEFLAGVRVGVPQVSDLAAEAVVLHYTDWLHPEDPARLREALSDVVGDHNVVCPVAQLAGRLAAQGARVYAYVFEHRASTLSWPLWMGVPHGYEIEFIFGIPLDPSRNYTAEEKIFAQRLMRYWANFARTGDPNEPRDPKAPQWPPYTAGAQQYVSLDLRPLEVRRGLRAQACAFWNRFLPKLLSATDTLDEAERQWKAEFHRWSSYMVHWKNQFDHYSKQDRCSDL", "test": "Acetylcholinesterase (AChE) small molecule antagonists: fluorescence cell-based qHTS assay (AID 1347398); also: nearly all actives have a fitted effect of over 50% in size", "conditions": "SH-SY5Y cells; Potency: AChE activity; outcome: AChE activity; series mostly up to 115 µM", "source_text": "National Center for Advancing Translational Sciences [NCATS]\nDivision of Preclinical Innovation [DPI]\nU.S. Environmental Protection Agency [EPA]\nNational Institutes of Environmental Health Sciences [NIEHS]\nNational Toxicology Program [NTP]\nU.S. Food and Drug Administration [FDA]\nAcetylcholinesterase (AChE) is the primary cholinesterase in the body that hydrolyzes a key neurotransmitter, acetylcholine. Inhibition of AChE activity can lead to neurotoxicity. Known inhibitors of AChE include organophosphorous pesticides (OP), chemical warfare agents, drugs, and various phytochemicals.\nA homogenous cell-based assay using Amplitetrade mark Fluorimetric Acetylcholinesterase Assay Kit *Green Fluorescence* (AAT Bioquest, Sunnyvale, CA) was used to evaluate the chemicals in the Tox21 10K library that inhibit AChE activity. The assay uses Thiolite Green to quantify the thiocholine produced from the hydrolysis of acetylthiocholine by AChE from the SH-SY5Y cells. AChE can hydrolyze acetylthiocholine to create thiocholine. Thiolite Green is fluorescent when reacting with thiocholine. It has spectral properties similar to those of fluorescein. The fluorescence intensity of Thiolite Green is used to measure AChE activity. Its signal can be easily read by a fluorescence microplate reader at Ex/Em = 490/520 nm.\nTox21 Assay Protocol Summary:\nFor cell-based AChE assay, 2,000 SH-SY5Y cells in 4 uL/well were dispensed into black, clear-bottom 1536-well plates using a Multidrop Combi (Thermo Scientific) dispenser. The assay plates were incubated overnight at 37 C to allow cells to attach to the wells, followed by the transfer of 23 nL compound or DMSO (vehicle control) by a Pintool station (Wako Automation, CA). The plates were incubated for 30 min at 37 C and 5% CO2, followed by the addition of 4 uL of detection cocktail solution (ThioliteGreen, acetylthiocholine) into each well using Flying Reagent Dispenser (Beckman Coulter, CA) and then following 40 min incubation at room temperature. Fluorescent intensity (Ex/Em = 490/520 nm) was measured using an Envision plate reader (PerkinElmer, MA)."}
{"smiles": "CCCc1ccc(N)cc1", "Potency": "inactive"}
{"smiles": "CCOc1ccc2nc3cc(N)ccc3c(N)c2c1", "Potency": "13.8 µM (active)"}
{"smiles": "Cc1ccc(-c2ccccc2)cc1", "Potency": "inactive"}
{"smiles": "C=CC(=C)CCCC(C)(C)OC(C)=O", "Potency": "inactive"}
{"smiles": "Cc1ccc(C2OC[C@@H]3OC(c4ccc(C)cc4)O[C@H]([C@H](O)CO)[C@@H]3O2)cc1", "note": "(stereo not given in full)", "Potency": "inactive"}
{"smiles": "CCCCCCCCCCCCCc1ccccc1", "Potency": "inactive"}
{"smiles": "C[C@@H]1C[C@H]2[C@@H]3C[C@H](F)C4=CC(=O)C(Cl)=C[C@]4(C)[C@@]3(F)[C@@H](O)C[C@]2(C)[C@@]1(O)C(=O)CO", "Potency": "inactive"}
{"smiles": "CCCC(C)C(O)CC", "note": "(stereo not given)", "Potency": "inactive"}
{"smiles": "CC(=O)NC1(c2cccc(F)c2)CCN(CC[C@@]2(c3ccc(Cl)c(Cl)c3)CN(c3ccccc3)C(=O)CO2)CC1", "Potency": "inactive"}
{"smiles": "NCCC(O)(P(=O)(O)O)P(=O)(O)O", "Potency": "inactive"}
{"smiles": "COCCOC(=O)C1=C(C)NC(C)=C(C(=O)OC/C=C/c2ccccc2)C1c1cccc([N+](=O)[O-])c1", "note": "(stereo not given)", "Potency": "inactive"}
{"smiles": "CCC(=O)OCc1ccc(OC)cc1", "Potency": "inactive"}
{"smiles": "Cc1cccc(C)c1NC(=O)c1cc(S(N)(=O)=O)c(Cl)cc1O", "Potency": "inactive"}
{"smiles": "CCC(=O)CC", "Potency": "inactive"}
{"smiles": "COC(C)(C)CC(C)=O", "Potency": "inactive"}
{"smiles": "c1ccc2c(c1)ccc1c3ccccc3ccc21", "Potency": "inactive"}
{"smiles": "c1ccc(-c2nc[nH]c2-c2ccccc2)cc1", "Potency": "inactive"}
{"smiles": "CCCC=O", "Potency": "inactive"}
{"smiles": "COC(C(=O)O)c1ccccc1", "note": "(stereo not given)", "Potency": "inactive"}
{"smiles": "COCCO", "Potency": "inactive"}
{"smiles": "CC(=O)CCC1=C(C)CCCC1(C)C", "Potency": "inactive"}
{"smiles": "Cc1onc(-c2ccccc2)c1-c1ccc(S(N)(=O)=O)cc1", "Potency": "inactive"}
{"smiles": "CC(=O)NC(Cc1ccccc1)C(=O)O", "note": "(stereo not given)", "Potency": "inactive"}
{"smiles": "CCCCOc1ccc(C(=O)CCN2CCCCC2)cc1", "Potency": "12.3 µM (active)"}
{"smiles": "O=S(=O)(O)c1ccc2c(N=Nc3ccc(S(=O)(=O)O)c4ccccc34)c(O)c(S(=O)(=O)O)cc2c1", "activity change, negative = inhibition": "5.15% [at 10.5 µM]"}
{"smiles": "CCC(C)CCCC(C)(C)O", "note": "(stereo not given)", "Potency": "inactive"}
{"smiles": "Cc1oc2c(NC(=O)c3c(Cl)cccc3Cl)cccc2c1C(C)(C)O", "Potency": "inactive"}
{"smiles": "COc1c2occc2c(OC)c2c(=O)cc(C)oc12", "Potency": "inactive"}
{"smiles": "C=C1CCC2CC1C2(C)C", "note": "(stereo not given)", "Potency": "inactive"}
{"smiles": "CCC(C)S", "note": "(stereo not given)", "activity change, negative = inhibition": "4.18% [at 3.98 µM]"}
{"smiles": "CCCCCCOC(=O)CC", "Potency": "inactive"}
{"smiles": "CCCCCCCCCC(C)C=O", "note": "(stereo not given)", "Potency": "inactive"}
{"smiles": "c1cc2c3c(c1)ccc1cccc(c13)C2", "Potency": "inactive"}
{"smiles": "C[C@@H]1CN(c2c(F)c(F)c3c(=O)c(C(=O)O)cn(C4CC4)c3c2F)C[C@H](C)N1", "activity change, negative = inhibition": "0.907% [at 23.8 µM]"}
{"smiles": "CCCCCCCCCCCC(C)=O", "Potency": "inactive"}
{"smiles": "CC/C=C\\C/C=C\\C/C=C\\CCCCCCCC(=O)OC", "Potency": "inactive"}
{"smiles": "c1ccc(-c2nc3ccccc3[nH]2)cc1", "Potency": "inactive"}
{"smiles": "CN(C)CCCOc1nn(Cc2ccccc2)c2ccccc12", "Potency": "inactive"}
{"smiles": "CC1=CC(=O)[C@H]2C[C@@H]1C2(C)C", "Potency": "inactive"}
{"smiles": "C=C1CC[C@H]2C[C@@H]1C2(C)C", "Potency": "inactive"}
